The nature of experiment [1]: AP1 Signaling Pathway (AID 357; active means well fitted curve in either direction with a large enough effect, not every such curve was filed as active;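 further: ME-180 reporter cells stimulated with EGF at its EC50 level; on the % scale 0 is the no-effect control and ±100 the full control effect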). Summed up:
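Cells are seeded overnight, exposed to compound titrations and an EC50 level of EGF for 5 hours at 37 °C, then loaded with CCF4 dye for 2.5 hours. Beta-lactamase activity under the AP-1 element is read as a blue/green ratio.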

Experiment [2] in a line: NFAT Signaling Pathway (AID 444; active means well fitted curve in either direction with a large enough effect, not every such curve was filed as active;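 further: carbachol stimulus at about its EC50 of 1 µM final; on the % scale 0 is the no-effect control and ±100 the full control effect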). The following applies: Jurkat NFAT-bla M1, carbachol, beta-lactamase ratio, 5 h; at 17.2 µM (top of the series) unless noted. Summed up: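 Jurkat cells carrying an NFAT-driven β-lactamase reporter and co-transfected muscarinic M1 receptor were treated with compound plus carbachol (1 uM final, an EC50 level) for 5 h at 37 °C. CCF4 loading followed for 1 h at RT; 460/530 nm ratio gave %activity.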

Experiment [3] can be described thus: Stat Signaling Pathway (AID 446; active means well fitted curve in either direction with a large enough effect, not every such curve was filed as active;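 further: ME-180 cervical cancer cells given 40 pM IL-6 alongside compound; SIE-controlled beta-lactamase reporter measured as 460/530 nm FRET emission ratio; on the % scale 0 is the no-effect control and ±100 the full control effect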). The procedure, abridged: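 Emission at 460 and 530 nm (excitation 405 nm) reports SIE-controlled beta-lactamase in ME-180 cells. Cells received compound with 40 pM IL-6 for 5 hrs at 37 C; data scaled between 300 pM IL-6 and 125 nM JAK-inhibitor controls.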
The target in experiment [4] is Glucocorticoid receptor (Homo sapiens) (UniProt P04150). The experiment is described as follows: GR-EFC Redistribution (AID 451; calls by dose curve; further: potency means the concentration at half of the fitted maximal effect). The following applies: CHO-K1 GR-EFC translocation, beta-gal luminescence, 2 h. Summed up: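 CHO-K1 cells stably expressing nuclear-localized β-gal enzyme acceptor and GR fused C-terminally to the enzyme donor fragment; ligand-driven nuclear translocation restores β-gal by complementation. Compounds titrated up to 46 uM final, 2 h at 37 °C; luminescence read.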
Glucocorticoid receptor (Homo sapiens), sequence (P04150 whole entry, looked up, the tested form may be a part): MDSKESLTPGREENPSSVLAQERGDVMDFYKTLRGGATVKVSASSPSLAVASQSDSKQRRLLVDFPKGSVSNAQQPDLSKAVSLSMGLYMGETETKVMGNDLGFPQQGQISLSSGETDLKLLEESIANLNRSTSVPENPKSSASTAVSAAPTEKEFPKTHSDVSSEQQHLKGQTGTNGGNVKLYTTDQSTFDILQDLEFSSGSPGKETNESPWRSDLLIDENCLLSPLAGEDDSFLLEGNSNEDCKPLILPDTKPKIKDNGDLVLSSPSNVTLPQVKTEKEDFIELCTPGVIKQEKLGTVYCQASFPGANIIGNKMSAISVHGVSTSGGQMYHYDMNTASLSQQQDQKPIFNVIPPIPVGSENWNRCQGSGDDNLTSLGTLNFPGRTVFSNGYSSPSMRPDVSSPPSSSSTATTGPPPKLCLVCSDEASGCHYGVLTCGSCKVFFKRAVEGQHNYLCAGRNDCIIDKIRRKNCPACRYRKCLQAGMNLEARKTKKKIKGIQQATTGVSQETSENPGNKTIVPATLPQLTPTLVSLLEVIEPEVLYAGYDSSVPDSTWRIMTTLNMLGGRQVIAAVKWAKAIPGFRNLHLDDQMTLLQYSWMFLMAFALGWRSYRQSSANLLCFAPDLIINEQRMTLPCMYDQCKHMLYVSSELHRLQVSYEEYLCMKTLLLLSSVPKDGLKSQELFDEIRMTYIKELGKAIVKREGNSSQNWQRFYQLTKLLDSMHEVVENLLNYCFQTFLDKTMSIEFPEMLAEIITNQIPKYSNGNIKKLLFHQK

The target in experiment [5] is Mitogen-activated protein kinase 10 (Mus musculus) (UniProt Q61831). In words: JNK3 AlphaScreen Assay (AID 530; active means well fitted curve in either direction with a large enough effect, not every such curve was filed as active;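 further: kinase came from lysate of stimulated human HepG2 cells; signal reports phosphorylation of biotinylated GST-cJun 1-79 at Ser73 with 10 µM ATP; on the % scale 0 is the no-effect control and ±100 the full control effect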). Summed up: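 Phosphorylation of biotinylated GST-cJun(1-79) at Ser73 is measured by AlphaScreen proximity luminescence. Enzyme is JNK3 in HepG2 lysates activated with interleukin-1beta and tumor necrosis factor alpha; ATP is 10 uM final.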
In general terms: Alpha assays give light when donor and acceptor beads are brought close together.

Experiment [6] is described as follows: qHTS Assay for Lipid Storage Modulators (AID 1519; calls by dose curve). The following applies: Drosophila S3 cells, BODIPY lipid droplet/cell ratio, laser cytometry, cells loaded with oleic acid; for activity change, negative = inhibition: at 25.7 µM (top of the series). The procedure, abridged: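 Cells seeded at 5,000 per well were treated with compounds over a concentration series and loaded with oleic acid (400 uM, as added). Lipid droplet fluorescence (488 nm excitation, 500-530 nm channel) was read by laser-scanning cytometry and normalized to 20 uM Triacsin C.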

Experiment [7] addresses Ubiquitin carboxyl-terminal hydrolase 1 (Homo sapiens) (UniProt O94782). The experiment is described as follows: Inhibitors of USP1/UAF1: Pilot qHTS (AID 504865).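 Further: rhodamine fluorescence freed from ubiquitin-rhodamine substrate followed over time; top concentration of the series differs between compounds; on the % scale 0 is the no-effect control and ±100 the full control effect; nearly all actives have a fitted effect of over 35% in size.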 Summed up:
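USP1/UAF1 complex at 1 nM preincubated 15 min at room temperature with compound, then Ub-Rho substrate added at 150 nM final. Fluorescence (480/540 nm) read kinetically in 50 mM HEPES pH 7.8, 0.5 mM EDTA, 1 mM TCEP, 0.1 mg/ml BSA, 0.01% Tween-20.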
For orientation: qHTS replaces the single test concentration by a dilution series.

Experiment [8] addresses 3',5'-cyclic-AMP phosphodiesterase 4B (Homo sapiens) (UniProt Q07343). The experiment is described as follows: qHTS Assay for Inhibitors of PDE-IV (AID 607; active means well fitted activation curve with a large enough effect in the main read-out, with a control signal flat, not every such curve was filed as active; further: % of control where 0% means no effect). The procedure, abridged: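 The readout is membrane depolarisation from a cAMP-sensing CNG channel, detected with a potential dye at ex 535/em 590. Cells were HEK293-derived (endogenous PDE-IV) at 1000 cells/well, titrated up to 22.9 uM final.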

A short description of experiment [9]: qHTS profiling for inhibitors of Plasmodium falciparum proliferation (AID 504749).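 Further: 0% = DMSO vehicle and full inhibition = artemisinin control; nearly all actives have a fitted effect of over 60% in size.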 The following applies: P. falciparum in erythrocytes, SYBR Green DNA, 72 h, at 12.8 µM (top of the series). The procedure, abridged:
(§1)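 Quantitative HTS: compounds pinned into medium, infected erythrocytes added (0.3% parasitemia, 2.5% hematocrit), 72 h culture at 37 C under 5% CO2. Saponin/Triton lysis with SYBR Green I, overnight RT, then fluorescence read.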

A further experiment concerns C2A. The experiment is described as above. The following applies: P. falciparum in erythrocytes, SYBR Green DNA, 72 h; series mostly up to 12.8 µM. Summed up:
as §1

Another experiment has as its system CP191. Described as above. The following applies: P. falciparum in erythrocytes, SYBR Green DNA, 72 h; series mostly up to 12.8 µM. The procedure, abridged:
as §1

A further experiment relates to CP217. Described as above. The following applies: P. falciparum in erythrocytes, SYBR Green DNA, 72 h; series mostly up to 12.8 µM. Summed up:
as §1

In another experiment the test system is CP238. The experiment is described as above. The following applies: P. falciparum in erythrocytes, SYBR Green DNA, 72 h; series mostly up to 12.8 µM. The procedure, abridged: as §1
The test system of the next experiment is CP250. The experiment is described as above. Conditions: P. falciparum in erythrocytes, SYBR Green DNA, 72 h; series mostly up to 12.8 µM. Summed up: as §1
Another experiment concerns CP256. Described as above. The following applies: P. falciparum in erythrocytes, SYBR Green DNA, 72 h; series mostly up to 12.8 µM. The procedure, abridged: as §1
The next experiment concerns FAB9. Described as above. The following applies: P. falciparum in erythrocytes, SYBR Green DNA, 72 h; series mostly up to 12.8 µM. The procedure, abridged:
as §1

The test system of another experiment is JCK. Described as above. The following applies: P. falciparum in erythrocytes, SYBR Green DNA, 72 h; series mostly up to 12.8 µM. The procedure, abridged:
as §1

The test system of another experiment is PC49. The description is as above. The following applies: P. falciparum in erythrocytes, SYBR Green DNA, 72 h; series mostly up to 12.8 µM. The procedure, abridged: as §1
The test system of the next experiment is SC27B. The experiment is described as above. The following applies: P. falciparum in erythrocytes, SYBR Green DNA, 72 h; series mostly up to 12.8 µM. The procedure, abridged:
as §1

The target of experiment [10] is Glucocorticoid receptor (Homo sapiens) (UniProt P04150). In words: GR-GFP Redistribution (AID 450;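 active means compounds whose dose series gives a full or clear partial fitted curve of increased nuclear translocation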; further: potency means the concentration at half of the fitted maximal effect). The following applies: U2OS GR-GFP nuclear translocation, laser cytometry, 2 h.
Where [11] appears, read: measured here: cell count channel max response.
Setting [12] is: measured here: lipid channel max response.

SMILES strings stand for the structures. Records with an inconclusive call do not appear. Active and inactive are the calls of the source. Unless noted, the call rests on the fitted dose curve; in most records, active means well fitted inhibition curve with a large enough effect; inconclusive means small, poorly fitted or top-dose-only effect; inactive means flat fitted curve, though single readings scatter. Bounds are passed on as bounds.

3',5'-cyclic-AMP phosphodiesterase 4B (Homo sapiens), sequence (Q07343 whole entry, looked up): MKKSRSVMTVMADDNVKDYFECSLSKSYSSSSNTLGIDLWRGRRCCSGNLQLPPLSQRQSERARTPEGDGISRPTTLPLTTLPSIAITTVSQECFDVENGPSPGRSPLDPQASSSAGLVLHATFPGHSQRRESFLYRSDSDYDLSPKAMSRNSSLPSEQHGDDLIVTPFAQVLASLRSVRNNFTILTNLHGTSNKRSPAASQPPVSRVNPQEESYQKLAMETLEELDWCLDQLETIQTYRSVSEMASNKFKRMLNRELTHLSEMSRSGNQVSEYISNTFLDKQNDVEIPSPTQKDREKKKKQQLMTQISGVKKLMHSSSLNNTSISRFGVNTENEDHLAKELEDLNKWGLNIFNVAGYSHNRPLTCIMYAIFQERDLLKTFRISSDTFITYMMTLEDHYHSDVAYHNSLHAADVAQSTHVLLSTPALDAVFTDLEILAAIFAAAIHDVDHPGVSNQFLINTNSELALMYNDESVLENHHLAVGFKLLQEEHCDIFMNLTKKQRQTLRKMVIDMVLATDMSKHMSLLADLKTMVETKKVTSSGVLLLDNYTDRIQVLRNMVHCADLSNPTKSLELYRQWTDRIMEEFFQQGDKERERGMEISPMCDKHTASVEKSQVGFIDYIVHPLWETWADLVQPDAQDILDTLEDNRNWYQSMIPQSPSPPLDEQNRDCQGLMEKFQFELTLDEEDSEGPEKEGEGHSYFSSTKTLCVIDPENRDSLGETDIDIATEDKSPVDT
Ubiquitin carboxyl-terminal hydrolase 1 (Homo sapiens), sequence (O94782 whole entry, looked up): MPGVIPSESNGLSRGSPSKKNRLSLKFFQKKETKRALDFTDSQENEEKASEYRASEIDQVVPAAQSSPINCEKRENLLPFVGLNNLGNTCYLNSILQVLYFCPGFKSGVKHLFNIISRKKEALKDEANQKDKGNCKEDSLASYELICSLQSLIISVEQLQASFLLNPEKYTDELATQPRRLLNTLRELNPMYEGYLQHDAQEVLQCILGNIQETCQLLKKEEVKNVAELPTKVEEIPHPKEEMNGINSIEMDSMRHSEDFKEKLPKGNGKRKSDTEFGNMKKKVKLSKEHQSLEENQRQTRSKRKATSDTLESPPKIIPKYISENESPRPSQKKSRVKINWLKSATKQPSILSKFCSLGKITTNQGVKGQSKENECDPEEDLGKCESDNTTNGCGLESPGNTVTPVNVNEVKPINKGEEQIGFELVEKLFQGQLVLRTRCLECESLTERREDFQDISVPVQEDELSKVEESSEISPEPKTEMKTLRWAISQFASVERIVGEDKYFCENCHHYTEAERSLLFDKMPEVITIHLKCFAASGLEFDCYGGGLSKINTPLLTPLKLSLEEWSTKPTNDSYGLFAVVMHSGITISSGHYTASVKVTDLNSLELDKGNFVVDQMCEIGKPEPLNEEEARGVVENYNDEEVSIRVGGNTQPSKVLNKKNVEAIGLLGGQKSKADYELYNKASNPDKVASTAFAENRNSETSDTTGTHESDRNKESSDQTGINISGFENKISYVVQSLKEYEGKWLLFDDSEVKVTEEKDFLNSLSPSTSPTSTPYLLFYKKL

Regarding `COc1cc(OC)c2c(c1Cl)O[C@@]1(C2=O)[C@H](C)CC(=O)C[C@@H]1OC`, the compound was classed as inactive in experiment [1] and in experiment [3]. The activity change, negative = inhibition in [2] was -1.63% (inactive); in experiment [6], -1.85% (inactive). In addition, the Potency in experiment [4] is > 20.6 µM (inactive). For the same compound, the Potency result in experiment [5] and in experiment [7] was “inactive” each time. The max response was -13.8% in experiment [6] (setting [11]) and -15.1% in experiment [6] (setting [12]).

With `COc1c(O[C@H]2O[C@@H](CO)[C@@H](O)[C@@H](O)[C@@H]2O)cc2c(c1OC)-c1ccc(SC)c(=O)cc1[C@H](NC(C)=O)CC2`, the outcome in experiment [1], in experiment [3] and in experiment [8] was inactive. Besides, the activity change, negative = inhibition in [2] was 5.96% (inactive); in experiment [6], -1.68% (inactive). In addition, the Potency entry (in [5]; in experiment [7]; in the experiment on C2A; in the experiment on CP191; in the experiment with CP217; in the experiment with CP238) was “inactive” in each case. The Potency entry with CP250, in the experiment on CP256, with FAB9, in the experiment on JCK, in the experiment with PC49 and in the experiment on SC27B was “inactive” throughout. Besides, the max response in experiment [6] (setting [11]) is 3.12%; in experiment [6] (setting [12]) it was 2.91%. Also, the activity, negative = inhibition in experiment [9] (parasite line A) was 5.35% (inactive); in experiment [9] (parasite line B), 4.25% (inactive).

Turning to `CS(=O)(=O)c1ccc([C@H](O)[C@H](CF)NC(=O)C(Cl)Cl)cc1`, the call in [1], in [3] and in [8] was inactive. The activity change, negative = inhibition in experiment [2] is 1.9% (inactive); in [6], 1.06% (inactive). Moreover, the Potency in experiment [4] is > 20.6 µM (inactive). For the same compound, in experiment [5], the Potency result is “inactive”. In addition, the max response in experiment [6] (setting [11]) came to 1.07%; in experiment [6] (setting [12]), 2.55%.

For the compound `CCCC(=O)Nc1ccc(OC[C@@H](O)CNC(C)C)c(C(C)=O)c1`, the outcome in experiment [1], in [3] and in [8] was inactive. Moreover, the activity change, negative = inhibition is -10.7% (inactive) in experiment [2] and -2.69% (inactive) in experiment [6]. Also, the Potency in experiment [10] was > 20.6 µM (inactive). The Potency result in experiment [5] and in [7] was “inactive” throughout. Further, the max response in experiment [6] (setting [11]) was -0.4%; in experiment [6] (setting [12]), -3.96%.

`CCc1c(C)[nH]c2c1C(=O)[C@H](CN1CCOCC1)CC2`: the compound was classed as inactive in experiment [1], in experiment [3] and in experiment [8]. The activity change, negative = inhibition in experiment [2] is -21.1% (inactive); in [6], 0.521% (inactive). The Potency entry (in [5]; with C2A; with CP191; with CP217; in the experiment on CP238; in the experiment on CP250) was “inactive” throughout. In addition, the Potency result with CP256, in the experiment on FAB9, in the experiment with JCK, in the experiment with PC49 and in the experiment with SC27B was “inactive” each time. Also, the results for the max response in experiment [6] (setting [11]) and in experiment [6] (setting [12]) were -8.85% and -8.65%, respectively. In addition, the activity, negative = inhibition in experiment [9] (parasite line A) is 13% (inactive); in [9] (parasite line B) it was 6.66% (inactive).

Turning to `CO[C@@H]1C[C@H](O[C@H]2[C@@H](C)[C@H](O[C@@H]3O[C@@H](C)C[C@@H](N(C)C)[C@@H]3OC(C)=O)[C@H](C)C[C@]3(CO3)C(=O)[C@H](C)[C@H](OC(C)=O)[C@H](C)[C@H](C)OC(=O)[C@@H]2C)O[C@H](C)[C@@H]1OC(C)=O`, the compound was called inactive in [1], in [3] and in experiment [8]. Besides, the activity change, negative = inhibition was 11.7% (inactive) in [2] and -1.3% (inactive) in experiment [6]. Moreover, the Potency result (in experiment [5]; in experiment [7]; in the experiment on C2A; in the experiment with CP191; with CP217; in the experiment with CP238) was “inactive” throughout. Moreover, the Potency result in the experiment with CP250, in the experiment on CP256, in the experiment on FAB9, with JCK, with PC49 and in the experiment on SC27B was “inactive” each time. Also, the max response in [6] (setting [11]) was -6.43%; in [6] (setting [12]), -9.02%. Besides, the activity, negative = inhibition in [9] (parasite line A) is -21.7% (inactive); in experiment [9] (parasite line B) it was -14.9% (inactive).

(Values after PubChem BioAssay (NCATS).)
